SMILES strings stand for the structures. About 83,000 compounds went through this panel and 20% of them were active in at least one assay; those are over-represented in the sample as a whole.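 Percent growth is the endpoint: 0 to 100 indicates growth inhibition (40 means 60% inhibition), 0 means no net growth, and negative values indicate cell death.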 A number with no mark means an inactive call. Activity calls are given as the source filed them. The calls were made as follows: active = growth percent below 10; inactive = the rest.

Consider 35 compounds from PubChem BioAssay (NCI).

The test system of one experiment is OVCAR-5 ovarian. The experiment in a line: NCI-60 one-dose screen, 48 h (100 = growth as untreated, 0 = no growth, -100 = all killed). The settings on record: 10 µM unless noted.
Regarding `O=C(Nc1ccc(S(=O)(=O)N2CCCCC2)cc1)C(Cl)Cl`, the growth was 127%.
As to `O=C(c1ccc(Cl)cc1)C1[C@H](c2ccccc2Cl)[C@@H](c2ccccc2)NC12C(=O)Nc1ccccc12` (some centres undefined), the growth was -5.18% (active).
Same read-out and setting: the result for `O=C(c1ccc(O)cc1)C1[C@H](c2ccc(Cl)cc2)[C@@H](c2ccccc2)NC12C(=O)Nc1ccccc12` (some centres undefined) reads 9.48% (active); that for `Cc1ccc2nc(SCc3ccccc3F)n(-c3ccccc3)c(=O)c2c1`, 116%; that for `CCCCNc1ccc2c3c(cccc13)C(=O)N(NCC(O)COc1ccc3c(C)cc(=O)oc3c1)C2=O` (centres undefined), 106%.
On to `c1n[nH]cc1-c1nc2ccc3[nH]ncc3c2c2c1CC1(CC2)COC1`, for which the growth is 107%.
On to `CCN1CCN(Cc2ccc(C(=O)Nc3cccc(Nc4ccc5c(OC)cccc5n4)c3)cc2C(F)(F)F)CC1`, for which the growth was -91.9% (active).
The same measure, in the same setting: the same measure for `O=C(NN1C(=O)/C(=C/C=C/c2ccc([N+](=O)[O-])o2)SC1=S)c1ccc([N+](=O)[O-])cc1`: -100% (active); for `C=CCn1c(O)c(N=Nc2nc(-c3cc4ccccc4oc3=O)cs2)c2ccccc21`: 18.6%.
The same measure, in the same setting: the same measure for `CCCCCCCCCCCCCCCCCC(=O)Nc1ccc(OC)cc1`: 114%.
Take `Cn1cc(-c2cc(N)n3nc(-c4c[nH]c5ccc(Cl)cc45)cc3n2)c2cc(Br)cnc21`: the growth is -61.2% (active).
Consider `COC(=O)c1ccc(-c2c(-c3ccccc3)c(F)c3oc(C(=O)OC)c(N)c3c2-c2ccccc2)cc1`, for which the growth is 96.6%.
Take `COc1ccc(-c2nc3ccccc3n2CC(=O)N=Nc2c(O)[nH]c3ccc(Br)cc23)cc1`: the growth is 113%.
On the same count and under the same terms, the result for `O=C(N/N=C/c1c[nH]c2ccccc12)Nc1ccccc1Cl` reads 23.1%; that for `COc1ccc(CCC2NCCc3c(Br)c4c(c(OC)c32)OCO4)cc1` (centres undefined), 11.6%; that for `CN(C)c1nc(NCCNS(=O)(=O)c2ccc(C(=O)/C=C/c3ccc(Cl)cc3)cc2)nc(N2CCOCC2)n1`, 55.4%.
Still for that read-out and setting: the same measure for `COc1ccccc1NC(=O)N/N=C/c1c[nH]c2ccccc12`: 34.4%; for `O=C1/C(=C/c2cnc(-c3ccccc3)s2)SC(=S)N1Cc1ccc2c(c1)OCO2`: 99.4%.
Consider `N#CC1=C(c2cccs2)Nc2c(c(-c3ccccc3)nn2-c2ccccc2)C12C(=O)Nc1ccccc12` (centres undefined), for which the growth is 57.7%.
Same read-out and setting: the same measure for `COc1ccc2[nH]c(=O)cc(-n3ncc(C(=O)/C=C/c4cc(OC)c(OC)c(OC)c4)c3C)c2c1`: -26.3% (active); for `C[C@H](NC(=O)c1ccc2c(-c3ccc(C(F)(F)F)cc3)cccc2c1)c1ccccn1`: 75.2%; for `Cn1cc(Nc2ncnc(-c3ccc(N4CCCC4)c(C#N)c3)n2)cn1`: 85.4%.
Turning to `CCCCCCCCc1cccc(CC(=O)Nc2ccc(C)cc2C(=O)O)c1`, the growth is 75.6% [25 µM].
Still for that read-out and setting: the result for `O=C1CCC(N2C(=O)c3cccc(NCCCCCC(=O)N4CCN(c5ccc6nc7c(nc6c5C(F)(F)F)C(=O)c5ncccc5C7=O)CC4)c3C2=O)C(=O)N1` (centres undefined) reads -90.5% (active).
Regarding `CN1C(=O)/C(=C\C(=O)c2cc3ccccc3oc2=O)c2ccccc21`, the growth was 84.3%.
The same measure, in the same setting: the result for `Cc1ccc2nc(NC(=O)Nc3cccc(Cl)c3)sc2c1` reads 118%.
On the same count and under the same terms, the same measure for `O=C1Nc2ccccc2/C1=C\c1ccc(OCC(=O)c2ccc(Br)cc2)cc1`: 93.2%; for `COc1ccc2[nH]cc(-c3cc(N)n4nc(-c5c[nH]c6ccccc56)cc4n3)c2c1`: 7.37% (active); for `Cn1cc(-c2cc(N)n3nc(-c4c[nH]c5ccc(Cl)cc45)cc3n2)c2cccnc21`: -82.5% (active).
In the case of `Cc1ccc(-c2cc(C(=O)N=Nc3c(O)[nH]c4ccc(F)cc34)c3ccccc3n2)cc1`, the growth is 70%.
For `O=C(NN1C(=O)/C(=C/C=C/c2ccc([N+](=O)[O-])o2)SC1=S)c1ccncc1`, the growth is -98.9% (active).

In a further experiment the test system is OVCAR-4 ovarian. Described as above. As to conditions: 1 µM.
For the compound `CC/C(=C(/c1ccc(O)cc1)c1ccc(OCCN(C)C(=O)COCCOCCNC(=O)c2ccc3c(c2)CN([C@@H]2CCC(=O)NC2=O)C3=O)cc1)c1ccccc1`, the growth was 103%.
On the same count and under the same terms, the result for `CC/C(=C(/c1ccc(O)cc1)c1ccc(OCCN(C)C(=O)COCCOCCNC(=O)Cc2ccc3c(c2)CN([C@@H]2CCC(=O)NC2=O)C3=O)cc1)c1ccccc1` reads 101%; that for `CC/C(=C(\c1ccc(O)cc1)c1ccc(OCCN(C)C(=O)CCOCCNC(=O)c2ccc3c(c2)CN([C@@H]2CCC(=O)NC2=O)C3=O)cc1)c1ccccc1`, 109%.
Still for that read-out and setting: the same measure for `CC/C(=C(\c1ccc(O)cc1)c1ccc(OCCN(C)C(=O)COCCNC(=O)Cc2ccc3c(c2)CN([C@@H]2CCC(=O)NC2=O)C3=O)cc1)c1ccccc1`: 91.3%.

Still in this experiment, the particulars now being: 10 µM.
As for `CC/C(=C(/c1ccc(O)cc1)c1ccc(OCCN(C)C(=O)COCCOCCNC(=O)c2ccc3c(c2)CN([C@@H]2CCC(=O)NC2=O)C3=O)cc1)c1ccccc1`, the growth was 93%.
`CC/C(=C(/c1ccc(O)cc1)c1ccc(OCCN(C)C(=O)COCCOCCNC(=O)Cc2ccc3c(c2)CN([C@@H]2CCC(=O)NC2=O)C3=O)cc1)c1ccccc1`: the growth is 59.2%.
Consider `CC/C(=C(\c1ccc(O)cc1)c1ccc(OCCN(C)C(=O)CCOCCNC(=O)c2ccc3c(c2)CN([C@@H]2CCC(=O)NC2=O)C3=O)cc1)c1ccccc1`, for which the growth was 96.1%.
On the same count and under the same terms, the same measure for `CC/C(=C(\c1ccc(O)cc1)c1ccc(OCCN(C)C(=O)COCCNC(=O)Cc2ccc3c(c2)CN([C@@H]2CCC(=O)NC2=O)C3=O)cc1)c1ccccc1`: 38.7%.
